Screening results: PubChem BioAssay, several laboratories
Shown are actives, neighbours in structure and some others; about 5.7% of the full set was active somewhere.
Myeloid diff MLP = compounds promoting myeloid differentiation; calls only at 10 µM; ER-HoxA9 myeloid progenitors, lysozyme-GFP differentiation, flow cytometry; AID 624256; 360,000 tested, 1% active;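 active = normalized GFP-positive differentiation at or above the plate's own cutoff, the solvent-only control mean plus 3 SD; inconclusive = no clear call, values can overlap the other calls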;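 note: cells exposed to compound for four days before flow analysis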
rCAG RNA binder = binds r(CAG) RNA repeats | r(CAG) RNA repeat, TO-PRO-1 dye displacement fluorescence | inhibition, % at 3 µM | 370,000 tested, 1.3% active | AID 651821;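 active = inhibition above the plate cutoff, the mean of all test compounds on that plate plus 3 SD, cut at about 35% in these data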;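 note: 0% = DMSO alone and 100% = 100 µM mitoxantrone as full dye displacement; higher means more dye released from RNA so lower well fluorescence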
MPTP inh = blocks calcium-induced mitochondrial swelling; isolated mouse mitochondria, Ca2+ swelling absorbance, 30 min; AID 602449; 360,000 tested, 1.4% active; inhibition, % at 10 µM;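 active = inhibition of 50% or more, scaled per plate between neutral and stimulator controls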;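 note: 0% = DMSO wells given calcium and 100% = 1 mM EGTA wells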
FAS TE block = inhibitors of human fatty acid synthase thioesterase domain; inhibition, % at 15 µM; AID 602261; 360,000 tested, 0.67% active; recombinant FAS-TE, OMFH fluorogenic substrate, fluorescence endpoint;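 active = compounds whose normalised, plate-corrected inhibition of enzyme fluorescence in the single-dose primary screen is 50% or more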;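 note: 0% = DMSO with enzyme and 100% = substrate without enzyme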
NR3A LBD binder = modulators (binders) of human NR3A ligand-binding domain; NR3A LBD differential scanning fluorimetry, Tm shift; 0% = protein alone, 100% = glycine-bound protein; Tm shift relative to glycine control, % at 25 µM; 340,000 tested, 2.5% active; AID 1259313;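 active = melting temperature shift of at least 10% of the positive control shift, at one fixed dose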
Active calls of the source: *.

For O=C(COC(=O)CN1C(=O)c2ccccc2C1=O)NC1CCCC1 the results were Myeloid diff MLP inactive, rCAG RNA binder 0, MPTP inh 1, FAS TE block -8 and NR3A LBD binder 3.
For CCC(Sc1nc(-c2ccccc2)cc(=O)[nH]1)C(=O)O (stereo not given) the results were Myeloid diff MLP inactive, rCAG RNA binder 2, MPTP inh 0, FAS TE block -5 and NR3A LBD binder -18.
For Cc1ccc(C(=O)Nc2ccncc2)cc1[N+](=O)[O-] the results were Myeloid diff MLP inactive, rCAG RNA binder 0, MPTP inh 0, FAS TE block 0 and NR3A LBD binder 2.
For O=C1CSc2ccc(S(=O)(=O)CCC(=O)NC3CCCCC3)cc2N1 the results were Myeloid diff MLP inactive, rCAG RNA binder 3, MPTP inh -1, FAS TE block -6 and NR3A LBD binder 1.
`COC(=O)C[C@H]1CC[C@@H]2[C@H](COc3ccc(NC(=O)NCc4ccccc4)cc3C(=O)N2C)O1` gave rCAG RNA binder 1.
For CCOP(=O)(OCC)c1nc(-c2cccc3ccccc23)oc1NCCc1ccc(OC)cc1 the results were Myeloid diff MLP inactive, rCAG RNA binder -1, MPTP inh 1, FAS TE block 28 and NR3A LBD binder 16*.
O=C(CSc1nnc(SCc2ccccc2Cl)s1)N/N=C/c1c[nH]c2ccccc12 was read as Myeloid diff MLP inactive, rCAG RNA binder 6, MPTP inh 12, FAS TE block 9 and NR3A LBD binder 26*.
`COc1ccc(C(C)(O)c2nc(-c3ccc(S(C)(=O)=O)cc3)cs2)cc1` (stereo not given) gave Myeloid diff MLP inactive, rCAG RNA binder -1, MPTP inh -1 and FAS TE block 25.
For COc1ccc(NC(=S)NNC(=O)CNc2ccc(Cl)cc2)cc1 the results were Myeloid diff MLP inactive, rCAG RNA binder 3, MPTP inh 2, FAS TE block 1 and NR3A LBD binder 12*.
`O=C(Nc1ccc(F)c(Cl)c1)c1ccccc1NC(=O)C1CCCCC1C(=O)O` (stereo not given) gave Myeloid diff MLP inactive, rCAG RNA binder 10, MPTP inh 1, FAS TE block 0 and NR3A LBD binder -2.
`CCCCN1CC(COCc2ccccc2)Oc2cccc(F)c2S1(=O)=O` (stereo not given) gave Myeloid diff MLP inactive, rCAG RNA binder 1, MPTP inh -1, FAS TE block 25 and NR3A LBD binder 14*.
O=C(CCN1C(=O)/C(=C\c2ccc(F)cc2)SC1=S)Nc1ccc(O)cc1 was read as Myeloid diff MLP inactive, rCAG RNA binder 5, MPTP inh 1, FAS TE block 5 and NR3A LBD binder 8.
CCOC(=O)c1ccc(NC(=O)c2ccc(NC(=O)c3ccccc3)cc2)cc1 was read as Myeloid diff MLP inactive, rCAG RNA binder 0, MPTP inh 2, FAS TE block -9 and NR3A LBD binder 30*.
COc1ccc(OC)c(C(=O)COC(=O)c2ccc([N+](=O)[O-])o2)c1 was read as Myeloid diff MLP inactive, rCAG RNA binder 1, MPTP inh 0, FAS TE block 18 and NR3A LBD binder 2.
`Clc1ccc(N2CCN(c3ccnc(Cl)n3)CC2)cc1` gave Myeloid diff MLP inactive, rCAG RNA binder -7, MPTP inh 5, FAS TE block 13 and NR3A LBD binder 14*.
Cc1ccc(N=Cc2cc3c(cc2O)OC(N)=C(C#N)C3c2ccccc2)cc1 (stereo not given) was read as Myeloid diff MLP inactive, rCAG RNA binder 10, MPTP inh 25, FAS TE block -11 and NR3A LBD binder 12*.
`CC(C)NC(=O)C1CCN(c2cncnc2)CC1` gave rCAG RNA binder 4.
For c1ccc(-c2nccc3ccccc23)cc1 the results were Myeloid diff MLP inactive, rCAG RNA binder -2, MPTP inh 1, FAS TE block 0 and NR3A LBD binder 1.
For CC(C)(C)OC(=O)C[C@H]1C/C=C\C[C@@H](CC(=O)N[C@H](CO)Cc2ccccc2)C(=O)NC[C@H](c2ccccc2)OC1=O the results were Myeloid diff MLP inactive, rCAG RNA binder -9, MPTP inh -1, FAS TE block -3 and NR3A LBD binder -1.
Screening COc1ccc(/C=C2\SC(=S)N(CCC(=O)Nc3ccc(O)cc3)C2=O)cc1 returned Myeloid diff MLP inactive, rCAG RNA binder 5, MPTP inh 6, FAS TE block 2 and NR3A LBD binder 15*.
Cc1cc(NC(=O)Cn2nnc(-c3ccccc3N)n2)no1 was read as Myeloid diff MLP inactive, rCAG RNA binder 0, MPTP inh 1, FAS TE block -8 and NR3A LBD binder 26*.
C=COc1ccc(N2C(=O)c3ccccc3OC2C)cc1 (stereo not given) was read as rCAG RNA binder -1, MPTP inh 0, FAS TE block -1 and NR3A LBD binder 0.
NC1=NC[C@H](Cc2ccc(O)cc2)N1CCCCC1CCCCC1 was read as Myeloid diff MLP inactive, rCAG RNA binder 17, MPTP inh 3, FAS TE block -23 and NR3A LBD binder -2.
COc1ccc(-c2cc(-c3nnc(-c4ccncc4)o3)c3ccccc3n2)cc1 was read as Myeloid diff MLP inactive, rCAG RNA binder 2, MPTP inh 2, FAS TE block 24 and NR3A LBD binder -6.
Screening CC(C)(C)c1cc(NCc2ccccn2)n2ncc(-c3ccc(Cl)cc3)c2n1 returned Myeloid diff MLP inactive, rCAG RNA binder 2, MPTP inh -3, FAS TE block 37 and NR3A LBD binder 13*.
Screening COc1ccc(NC(=O)c2ccc3c(c2)OCO3)cc1Cl returned Myeloid diff MLP inactive, rCAG RNA binder -3, MPTP inh 3, FAS TE block 5 and NR3A LBD binder 26*.
`CCOc1ccc(NC(=O)CCn2c(=O)[nH]c3ccsc3c2=O)cc1` gave Myeloid diff MLP inactive, rCAG RNA binder 0, MPTP inh -2, FAS TE block -8 and NR3A LBD binder 19*.
`Cc1ccc(NC(=S)NNC(=S)Nc2ccc(C)cc2)cc1` gave Myeloid diff MLP inactive, rCAG RNA binder 4, MPTP inh 50, FAS TE block -3 and NR3A LBD binder 30*.
For COc1ccc(NC(=O)N(C)C[C@H]2OCc3cnnn3CCCC(=O)N([C@H](C)CO)C[C@@H]2C)c(OC)c1 the results were rCAG RNA binder 5.
CC1CCc2c(C(=O)Nc3nccs3)csc2C1 (stereo not given) was read as Myeloid diff MLP inactive, rCAG RNA binder 1, MPTP inh 1, FAS TE block 1 and NR3A LBD binder -2.
Screening COc1ccc(S(=O)(=O)Nc2cccc3c2O[C@H](CN(C)Cc2ccc(Oc4ccccc4)cc2)[C@@H](C)CN([C@H](C)CO)C3=O)cc1 returned Myeloid diff MLP inactive, rCAG RNA binder 10, MPTP inh -2, FAS TE block 27 and NR3A LBD binder -8.
CC(NC(=O)Nc1ccc([N+](=O)[O-])cc1)C(c1ccccc1)N1CCOCC1 (stereo not given) was read as Myeloid diff MLP inactive, rCAG RNA binder -1, MPTP inh -1, FAS TE block 8 and NR3A LBD binder -7.
`COC(=O)[C@]12C[C@H](CC(=O)N3CCOCC3)C(=O)N(Cc3cccc4ccccc34)C1=C[C@H](COCc1ccccc1)O[C@@H]2C` gave rCAG RNA binder 7.
CCOc1cccc(-c2c(C(=O)N/N=C(\C)c3ccccn3)nnn2-c2nonc2N)c1 was read as Myeloid diff MLP inconclusive, rCAG RNA binder 2, MPTP inh 0, FAS TE block 1 and NR3A LBD binder 31*.
`CCCCn1nnnc1C(c1cc2ccccc2o1)N1CCN(c2cc(C)nc3ccccc23)CC1` (stereo not given) gave Myeloid diff MLP inactive, rCAG RNA binder 8, MPTP inh 0 and FAS TE block 23.
COc1ccc(Cl)cc1NC(=O)CSc1nc2sccc2c(=O)[nH]1 was read as Myeloid diff MLP inactive, rCAG RNA binder 45*, MPTP inh -1, FAS TE block -3 and NR3A LBD binder -1.
For O=C(NCc1ccccc1)OCCN1C(=O)CCC12CCCCC2 the results were rCAG RNA binder 0.
